We go through 33 compounds from PubChem BioAssay (Tox21).

Values joined by “and” are separate entries in the source; they are usually repeats but may differ in a detail not shown here. Identical values can stand only once. Inconclusive results are not listed. A call without a number means that no potency is given here. Active and inactive are the calls of the source. The call rests on the fitted dose curve; in most records, active means well fitted curve in the direction sought with a large enough effect in the repeat runs; inconclusive means weak or mixed curves; inactive means no such curve, though single readings can be large; an effect the other way counts as inactive or inconclusive.

The first assay is described as follows: qHTS assay for small molecule disruptors of the mitochondrial membrane potential (AID 720635). Further: potency means the concentration at half of the fitted maximal effect. To be noted: HepG2 mitochondrial membrane potential, Mito-MPS dye ratio; series mostly up to 83.2 µM. A digest of the protocol: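 HepG2 cells exposed to compound 1 hr at 37C, then Mito-MPS dye 30 min. Ratio read of aggregate (540/590 nm) versus monomer (490/535 nm) fluorescence.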
In the case of `Nc1ccc(N)c2ccccc12`, the Potency is 0.153 µM (active).

For the compound `CCCCCCCC/C=C\CCCCCCCCOCCO`, the Potency is 1.78 µM (active). Turning to `CCCCCCCCCOC(=O)c1ccc(O)cc1`, the Potency was 4.27 µM (active). In the case of `CCCCCCOC(=O)c1ccc(O)cc1`, the Potency was 6.12 µM (active) and 8.63 µM (active). The same measure, in the same setting: the value for `Cc1onc(-c2c(Cl)cccc2Cl)c1C(=O)N[C@@H]1C(=O)N2[C@@H]1SC(C)(C)[C@@H]2C(=O)O` was “inactive”; that for `NNc1nc(-c2ccc(N)cc2)cs1` was 0.0545 µM (active); that for `CC/C(=C(\c1ccc(O)cc1)c1ccc(OCCN(C)C)cc1)c1ccccc1` was 24.4 µM (active). Regarding `CCOc1nc2cccc(C(=O)OC(C)OC(=O)OC3CCCCC3)c2n1Cc1ccc(-c2ccccc2-c2nn[nH]n2)cc1` (configuration not stated), the Potency is 13.7 µM (active). `CCC(C)Nc1ccc(NC(C)CC)cc1` (configuration not stated): the Potency is 8.8 µM (active). On the same count and under the same terms, the value for `CC1(C)CCC(C)(C)c2cc(C(=O)Nc3ccc(C(=O)O)cc3)ccc21` was 54.5 µM (active); that for `CCCCC(CC)CN=C(N)NC(N)=NCCCCCCN=C(N)NC(N)=NCC(CC)CCCC` (configuration not stated) was 17.6 µM (active); that for `CCCCCCCCCCCCc1ccc(O)cc1` was 2.73 µM (active). Regarding `O=C(Nc1cccc([N+](=O)[O-])c1)c1cc2ccccc2cc1O`, the Potency was 0.154 µM (active). Turning to `Clc1ccccc1C(c1ccccc1)(c1ccccc1)n1ccnc1`, the Potency was 10.1 µM (active) and 9.69 µM (active). Take `O=C1c2c(O)ccc(Nc3ccc(CCO)cc3)c2C(=O)c2c([N+](=O)[O-])ccc(O)c21`: the Potency is 1.93 µM (active). As for `Cc1cccc(CN2CCN(C(c3ccccc3)c3ccc(Cl)cc3)CC2)c1` (configuration not stated), the Potency result is “inactive”. As to `CCCN(CCC)c1c([N+](=O)[O-])cc(C(F)(F)F)c(N)c1[N+](=O)[O-]`, the Potency was 4.31 µM (active).

A further assay is described as follows: qHTS assay to test for compound auto fluorescence at 590 nm (red) in HepG2 cells (AID 720674). Conditions: HepG2 autofluorescence, red 540/590 nm, 1 h; series mostly up to 91.3 µM. A digest of the protocol:
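HepG2 cells, 2,000 per well in MEM with 10% FBS, attached overnight at 37 C, then got 23 nL compound or DMSO. After 1 hr at 37 C, 5% CO2, red fluorescence was read at 540/590 nm against Rose Bengal sodium as reference.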
With `C[C@@H](NCCCc1cccc(C(F)(F)F)c1)c1cccc2ccccc12`, the Potency entry was “inactive”. As to `CSc1ccc(/C=C2/C(C)=C(CC(=O)O)c3cc(F)ccc32)cc1`, the Potency result is “inactive”. With `CN(C)C(=O)C1(N2CCCCC2)CCN(CC[C@@]2(c3ccc(Cl)c(Cl)c3)CN(C(=O)c3ccccc3)CCO2)CC1`, the Potency result was “inactive”. The same measure, in the same setting: next, `Nc1ccc(N)c2ccccc12`: “inactive”; `CCOC(=O)O[C@]1(C(=O)OCCl)CC[C@H]2[C@@H]3CCC4=CC(=O)C=C[C@]4(C)[C@H]3[C@@H](O)C[C@@]21C`: “inactive”. As to `CCCCCCCC/C=C\CCCCCCCCOCCO`, the Potency result was “inactive”.

`CCCCCCCCCOC(=O)c1ccc(O)cc1`: the Potency entry was “inactive”. Same read-out and setting: next, `CCCCCCOC(=O)c1ccc(O)cc1`: “inactive”. `NC(=NCCCCCCN=C(N)/N=C(\N)Nc1ccc(Cl)cc1)/N=C(\N)Nc1ccc(Cl)cc1`: the Potency result is “inactive”. In the case of `CC(C)C(C)(C)C(C)(C)C(C)(C)S`, the Potency entry is “inactive”.

Regarding `Oc1ccc(C2(c3ccc(O)cc3)CC3CC2C2CCCC32)cc1` (configuration not stated), the Potency entry was “inactive”. Turning to `Cc1onc(-c2c(Cl)cccc2Cl)c1C(=O)N[C@@H]1C(=O)N2[C@@H]1SC(C)(C)[C@@H]2C(=O)O`, the Potency result was “inactive”. Regarding `NNc1nc(-c2ccc(N)cc2)cs1`, the Potency result is “inactive”. As to `CC/C(=C(\c1ccc(O)cc1)c1ccc(OCCN(C)C)cc1)c1ccccc1`, the Potency entry is “inactive”. On to `CCOc1nc2cccc(C(=O)OC(C)OC(=O)OC3CCCCC3)c2n1Cc1ccc(-c2ccccc2-c2nn[nH]n2)cc1` (configuration not stated), for which the Potency entry is “inactive”. Regarding `CCC(C)Nc1ccc(NC(C)CC)cc1` (configuration not stated), the Potency result is “inactive”. Take `CC1(C)CCC(C)(C)c2cc(C(=O)Nc3ccc(C(=O)O)cc3)ccc21`: the Potency result is “inactive”. On to `CCCCCCC[N+](CC)(CC)CCCCc1ccc(Cl)cc1`, for which the fluorescence, relative to Rose Bengal is -0.305% [at 18.6 µM] (inactive). For the compound `Fc1ccc([C@@H]2CCNC[C@H]2COc2ccc3c(c2)OCO3)cc1`, the Potency entry was “inactive”. Take `CCCCC(CC)CN=C(N)NC(N)=NCCCCCCN=C(N)NC(N)=NCC(CC)CCCC` (configuration not stated): the Potency entry is “inactive”. As to `Cc1cc(CCN2CCN(c3nsc4ccccc34)CC2)cc2c1NC(=O)CC2(C)C`, the Potency entry was “inactive”.

In the case of `CCCCCCCCCCCCc1ccc(O)cc1`, the Potency result is “inactive”. With `O=C(Nc1cccc([N+](=O)[O-])c1)c1cc2ccccc2cc1O`, the Potency entry is “inactive”.

For `Fc1ccc(C(c2ccc(F)cc2)N2CCN(C/C=C/c3ccccc3)CC2)cc1`, the Potency entry was “inactive”. `CCCC(c1cc(C(C)(C)C)c(O)cc1C)c1cc(C(C)(C)C)c(O)cc1C`: the Potency entry is “inactive”. Regarding `Clc1ccccc1C(c1ccccc1)(c1ccccc1)n1ccnc1`, the Potency result is “inactive”.

On to `O=C(Oc1cccc2cccnc12)c1ccccc1`, for which the Potency result is “inactive”.

Take `O=C1CCCCCN1SSN1CCCCCC1=O`: the Potency entry was “inactive”. Regarding `Cc1ccc(O)c(C(C)(C)C)c1`, the Potency entry is “inactive”.

`CCCCCCCCNC(C)C(O)c1ccc(SC(C)C)cc1` (configuration not stated): the Potency result is “inactive”.
